“And” between values parts separate entries of the source, which are not always exact repeats. Equal entries are not always repeated. The source made the active and inactive calls. A call without a number means that no potency is given here. Unless noted, the call rests on the fitted dose curve; in most records, active means well fitted curve in the direction sought with a large enough effect in the repeat runs; inconclusive means weak or mixed curves; inactive means no such curve, though single readings can be large; an effect the other way counts as inactive or inconclusive.
Columns and labels:
[1] = qHTS assay to test for compound auto fluorescence at 535 nm (green) in HEK293 cells (AID 720680)
[2] = qHTS assay to test for compound auto fluorescence at 460 nm (blue) in HEK293 cell free culture (AID 720681)
How it was run: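 Compounds were added to cell-free DMEM with 10% FBS and fluorescence read directly. The blue channel used 405 nm excitation and 460 nm emission, with triamterene as the reference fluorophore.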

[3] = qHTS assay to test for compound auto fluorescence at 535 nm (green) in HEK293 cell free culture (AID 720682)
How it was run: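 Green-label autofluorescence (485 nm excitation, 535 nm emission) measured on compound added to cell-free culture medium (DMEM, 10% FBS). Output is expressed relative to fluorescein.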

[4] = qHTS assay to test for compound auto fluorescence at 590 nm (red) in HEK293 cell free culture (AID 720683)
How it was run: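 Cell-free wells of DMEM with 10% FBS received compound, and intrinsic fluorescence was read at excitation/emission 540/590 nm. Values expressed as equivalence to Rose Bengal sodium.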

[5] = qHTS assay to test for compound auto fluorescence at 590 nm (red) in HepG2 cell free culture (AID 720684)
How it was run: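 Compounds are added to culture medium (MEM, 10% FBS) lacking cells, then fluorescence is read at excitation 540 nm, emission 590 nm, with Rose Bengal sodium as the equivalency standard.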

[6] = qHTS assay to test for compound auto fluorescence at 460 nm (blue) in HepG2 cell free culture (AID 720685)
How it was run: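 Compound (23 nL) or DMSO pinned into cell-free MEM with 10% FBS; blue fluorescence read at 405/460 nm excitation/emission, expressed as auto-fluorescence equivalency to triamterene.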

[7] = qHTS assay to test for compound auto fluorescence at 535 nm (green) in HepG2 cell free culture (AID 720686)
[8] = qHTS assay to test for compound auto fluorescence at 460 nm (blue) in HepG2 cells (AID 720687)
How it was run: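 HepG2 cells in MEM with 10% FBS, attached overnight at 37 C, were exposed to compound or DMSO for 1 hr at 37 C, 5% CO2. Blue fluorescence was read at 405/460 nm, with triamterene as reference fluorophore.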

[9] = qHTS assay for identifying genotoxic compounds that show differential cytotoxicity against isogenic chicken DT40 cell lines with known DNA damage response pathways - wild type cell line (AID 743012); further: nearly all actives have a fitted effect of over 60% in size; further: potency means the concentration at half of the fitted maximal effect
How it was run: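 Wild-type DT40 cells (300/well) exposed to compounds for 40 hours at 37 C/5% CO2. Viability read by CellTiter-Glo luminescence after 30 min at room temperature.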

[10] = qHTS assay for identifying genotoxic compounds that show differential cytotoxicity against isogenic chicken DT40 cell lines with known DNA damage response pathways - Rev3 mutant cell line (AID 743014); further: nearly all actives have a fitted effect of over 55% in size; further: potency means the concentration at half of the fitted maximal effect
[11] = qHTS assay for identifying genotoxic compounds that show differential cytotoxicity against isogenic chicken DT40 cell lines with known DNA damage response pathways - Rad54/Ku70 mutant cell line (AID 743015); further: nearly all actives have a fitted effect of over 60% in size; further: potency means the concentration at half of the fitted maximal effect
[12] = qHTS assay to identify small molecule antagonists of the androgen receptor (AR) signaling pathway - cell viability counter screen (AID 743033; further: nearly all actives have a fitted effect of over 45% in size; further: potency means the concentration at half of the fitted maximal effect)
[13] = qHTS assay to identify small molecule antagonists of the glucocorticoid receptor (GR) signaling pathway - cell viability counter screen (AID 720693); further: nearly all actives have a fitted effect of over 55% in size; further: potency means the concentration at half of the fitted maximal effect
[14] = qHTS assay to identify small molecule antagonists of the androgen receptor (AR) signaling pathway using the MDA cell line - cell viability counter screen (AID 743041; further: nearly all actives have a fitted effect of over 45% in size; further: potency means the concentration at half of the fitted maximal effect)
How it was run: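 Same-well cytotoxicity was assessed by CellTiter-Fluor in MDA-kb2 AR-luc cells after 16 h of compound treatment under R1881 agonism.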

[15] = molecular target: Androgen receptor (Homo sapiens) (UniProt P10275); assay: qHTS assay to identify small molecule antagonists of the androgen receptor (AR) signaling pathway (AID 743035; active means well fitted inhibition curve with a large enough effect in the signal ratio in the repeat runs, not every such curve was filed as active; inconclusive means weak or mixed curves, or effect the other way; inactive means no such curve, though single readings can be large or run the other way; the % refers to the signal ratio)
How it was run: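 HEK293 cells stably carrying UAS-beta-lactamase reporter, 2,000/well, given compounds plus R1881 agonist and incubated 16 h at 37C. LiveBLAzer B/G FRET substrate then added for 2 h at room temperature before fluorescence reading.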

[16] = molecular target: Androgen receptor (Homo sapiens) (UniProt P10275); assay: qHTS assay to identify small molecule agonists of the androgen receptor (AR) signaling pathway (AID 743036; active means well fitted activation curve with a large enough effect in the signal ratio in the repeat runs, with a control signal flat, not every such curve was filed as active; inconclusive means weak or mixed curves, or effect the other way; inactive means no such curve, though single readings can be large or run the other way; the % refers to the signal ratio)
How it was run: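 AR-UAS-bla HEK293 cells, plated 4 h before dosing, were treated with compound for 16 h at 37C. beta-Lactamase reporter read after 2 h with LiveBLAzer B/G FRET substrate at room temperature.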

[17] = molecular target: Androgen receptor (Homo sapiens) (UniProt P10275); assay: qHTS assay to identify small molecule agonists of the androgen receptor (AR) signaling pathway using the MDA cell line (AID 743040; further: nearly all actives have a fitted effect of over 20% in size)
How it was run: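 Human breast carcinoma MDA-kb2 reporter cells (MMTV-luc, AR/GR elements) were treated for 16 h at 37C in 0% CO2 following a 5 h settling period. Signal was quantified by ONE-Glo luminescence.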

[18] = molecular target: Androgen receptor (Homo sapiens) (UniProt P10275); assay: qHTS assay to identify small molecule antagonists of the androgen receptor (AR) signaling pathway using the MDA cell line (AID 743042; further: nearly all actives have a fitted effect of over 55% in size)
How it was run: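 MDA-kb2 breast carcinoma cells carrying MMTV-luciferase (AR/GR responsive) were co-treated with compounds and the agonist R1881 for 16 h at 37C. Inhibition read as ONE-Glo luminescence; CellTiter-Fluor fluorescence measured in parallel for cytotoxicity.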

[19] = molecular target: Glucocorticoid receptor (Homo sapiens) (UniProt P04150); assay: qHTS assay to identify small molecule agonists of the glucocorticoid receptor (GR) signaling pathway (AID 720691; active means well fitted activation curve with a large enough effect in the signal ratio in the repeat runs, not every such curve was filed as active; inconclusive means weak or mixed curves, or effect the other way; inactive means no such curve, though single readings can be large or run the other way; the % refers to the signal ratio; further: potency means the concentration at half of the fitted maximal effect); details: GR-bla HeLa, beta-lactamase reporter ratio, 18 h; activation: at 62.4 µM (top of the series)
How it was run: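 GR-bla HeLa cells carrying a GRE-driven beta-lactamase reporter, exposed to compounds for 18 h at 37 C. Reporter activation read as fluorescence after 2 h with LiveBLAzer B/G FRET substrate at room temperature.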

Androgen receptor (Homo sapiens), sequence (P10275 whole entry, looked up): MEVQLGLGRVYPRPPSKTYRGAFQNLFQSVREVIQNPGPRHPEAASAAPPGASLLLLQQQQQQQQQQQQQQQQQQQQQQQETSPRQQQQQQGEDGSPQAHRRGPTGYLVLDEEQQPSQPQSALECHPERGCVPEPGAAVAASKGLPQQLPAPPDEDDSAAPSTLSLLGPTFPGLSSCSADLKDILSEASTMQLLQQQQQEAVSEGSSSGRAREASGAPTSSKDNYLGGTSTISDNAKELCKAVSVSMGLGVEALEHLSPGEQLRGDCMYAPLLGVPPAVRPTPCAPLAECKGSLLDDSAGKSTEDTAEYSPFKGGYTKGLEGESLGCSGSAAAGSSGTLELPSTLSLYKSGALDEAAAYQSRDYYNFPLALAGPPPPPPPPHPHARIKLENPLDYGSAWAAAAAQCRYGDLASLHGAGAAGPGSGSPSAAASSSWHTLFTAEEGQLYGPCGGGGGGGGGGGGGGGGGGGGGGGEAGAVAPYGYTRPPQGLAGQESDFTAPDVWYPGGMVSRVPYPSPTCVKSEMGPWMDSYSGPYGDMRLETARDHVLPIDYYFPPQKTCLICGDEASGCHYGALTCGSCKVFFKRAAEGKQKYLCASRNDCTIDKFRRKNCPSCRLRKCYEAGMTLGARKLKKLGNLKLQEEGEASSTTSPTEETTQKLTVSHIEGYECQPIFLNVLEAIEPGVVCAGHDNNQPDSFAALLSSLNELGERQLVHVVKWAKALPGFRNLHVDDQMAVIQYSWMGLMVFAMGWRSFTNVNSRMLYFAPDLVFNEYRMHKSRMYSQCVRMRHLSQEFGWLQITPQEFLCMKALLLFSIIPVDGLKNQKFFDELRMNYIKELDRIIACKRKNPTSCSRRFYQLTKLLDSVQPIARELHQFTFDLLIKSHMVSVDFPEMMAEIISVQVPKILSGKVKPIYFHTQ
Glucocorticoid receptor (Homo sapiens), sequence (P04150 whole entry, looked up): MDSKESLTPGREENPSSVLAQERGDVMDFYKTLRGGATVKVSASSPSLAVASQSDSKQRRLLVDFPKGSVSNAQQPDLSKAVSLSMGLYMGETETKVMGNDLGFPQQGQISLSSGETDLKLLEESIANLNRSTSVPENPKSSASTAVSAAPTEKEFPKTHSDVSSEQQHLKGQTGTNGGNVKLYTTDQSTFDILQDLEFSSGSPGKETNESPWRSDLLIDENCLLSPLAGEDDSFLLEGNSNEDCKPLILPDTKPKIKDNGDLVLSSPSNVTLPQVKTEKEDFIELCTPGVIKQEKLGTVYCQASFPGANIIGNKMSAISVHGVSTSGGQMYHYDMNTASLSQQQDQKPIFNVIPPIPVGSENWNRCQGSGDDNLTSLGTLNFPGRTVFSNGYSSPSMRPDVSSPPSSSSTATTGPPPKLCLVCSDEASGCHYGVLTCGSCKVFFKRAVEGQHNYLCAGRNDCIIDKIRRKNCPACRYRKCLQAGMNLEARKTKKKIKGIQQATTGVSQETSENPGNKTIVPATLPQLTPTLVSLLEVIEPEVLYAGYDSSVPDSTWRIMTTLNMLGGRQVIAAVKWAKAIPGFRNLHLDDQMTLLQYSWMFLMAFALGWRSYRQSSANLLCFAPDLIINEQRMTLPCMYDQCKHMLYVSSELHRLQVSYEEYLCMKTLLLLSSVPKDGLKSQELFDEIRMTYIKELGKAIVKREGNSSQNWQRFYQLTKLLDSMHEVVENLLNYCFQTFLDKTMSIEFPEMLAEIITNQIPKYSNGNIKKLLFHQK

Compound | Potency [1] | Potency [2] | Potency [3] | Potency [4] | Potency [5] | outcome [6] | Potency [7] | outcome [8] | Potency [9] | Potency [10] | Potency [11] | Potency [12] | Potency [13] | Potency [14] | Potency [15] | Potency [16] | Potency [17] | Potency [18] | Potency [19]
CC[C@@H](C(=O)[C@@H](C)[C@@H](O)[C@H](C)[C@@H]1O[C@@H]([C@@H](CC)C(=O)O)CC[C@@H]1C)[C@H]1O[C@]2(C=C[C@@H](O)[C@]3(CC[C@@](C)([C@H]4CC[C@](O)(CC)[C@H](C)O4)O3)O2)[C@H](C)C[C@@H]1C | inactive | inactive | inactive | inactive | inactive | inactive | inactive | inactive | 1.5 µM (active) | 0.944 µM (active) | 1.19 µM (active) | 1.51 µM (active) | – | – | – | – | – | – | –
S=C1SCN(Cc2ccccc2)CN1Cc1ccccc1 | inactive | inactive | inactive | inactive | inactive | inactive | inactive | inactive | – | 13.3 µM (active) | 13.3 µM (active) | inactive | inactive | – | – | – | – | – | –
NC(Cc1ccccc1)C(=O)O (configuration not stated) | inactive | inactive | inactive | inactive | inactive | inactive | inactive | inactive | – | inactive | inactive | – | inactive | inactive | – | – | – | – | –
CCCCC[C@H](O)/C=C/[C@H]1[C@H](O)CC(=O)[C@@H]1CCCCCCC(=O)O | inactive | inactive | inactive | inactive | inactive | inactive | inactive | inactive | – | inactive | – | – | inactive | inactive | – | – | – | – | –
O=C(O)c1ccc(NC(=O)[C@H](Cc2ccc(O)cc2)NC(=O)c2ccccc2)cc1 | inactive | inactive | inactive | inactive | inactive | inactive | inactive | inactive | – | inactive | – | – | inactive | inactive | inactive | inactive | inactive | inactive | –
O=S(=O)(O)CCCS(=O)(=O)O | inactive | inactive | inactive | inactive | inactive | inactive | inactive | inactive | inactive | – | inactive | – | inactive | inactive | – | – | – | – | –
CCCCCCCC(=O)CC[C@@H]1[C@@H](C/C=C\CCCC(=O)OC(C)C)[C@@H](O)C[C@H]1O | inactive | inactive | inactive | inactive | inactive | inactive | inactive | inactive | 8.41 µM (active) | 21.1 µM (active) | 13.3 µM (active) | – | – | inactive | – | – | – | – | –
NCCC[C@H](N)C(=O)O | inactive | inactive | inactive | inactive | inactive | inactive | inactive | inactive | – | – | – | inactive | inactive | inactive | – | – | – | – | –
Cc1nnc(C(C)C)n1C1C[C@H]2CC[C@@H](C1)N2CC[C@H](NC(=O)C1CCC(F)(F)CC1)c1ccccc1 (some centres not stated) | inactive | inactive | inactive | inactive | inactive | inactive | inactive | inactive | inactive | inactive | inactive | inactive | – | inactive | – | – | – | – | –
O=C(CCCN1CCC(n2c(=S)[nH]c3ccccc32)CC1)c1ccc(F)cc1 | inactive | inactive | inactive | inactive | inactive | inactive | inactive | inactive | 11.9 µM (active) | 18.8 µM (active) | 16.8 µM (active) | – | – | – | – | – | – | – | –
CC1(C)[C@@H]2CC[C@@]1(C)[C@H](OC(=O)CSC#N)C2 | inactive | inactive | inactive | inactive | inactive | inactive | inactive | inactive | – | inactive | inactive | inactive | inactive | inactive | – | – | – | – | –
CC(C)N1CCN(c2ccc(OC[C@H]3CO[C@](Cn4cncn4)(c4ccc(Cl)cc4Cl)O3)cc2)CC1 | inactive | inactive | inactive | inactive | inactive | inactive | inactive | inactive | 4.52 µM (active) | 5.07 µM (active) | 6.39 µM (active) | inactive | – | inactive | – | – | – | – | –
C=C1C(=C/C=C2\CCC[C@]3(C)[C@@H]([C@H](C)CCCC(C)(C)O)CC[C@@H]23)C[C@@H](O)C[C@@H]1O | inactive | inactive | inactive | inactive | inactive | inactive | inactive | inactive | 5.96 µM (active) | 11.9 µM (active) | 10.6 µM (active) | inactive | – | – | – | – | – | – | –
CCC[C@@H]1C[C@@H](C(=O)N[C@@H]([C@H]2O[C@H](SC)[C@H](O)[C@@H](O)[C@H]2O)[C@H](C)Cl)N(C)C1 | inactive | inactive | inactive | inactive | inactive | inactive | inactive | inactive | – | – | – | inactive | inactive | inactive | – | – | – | – | –
CO[C@H]1C[C@H](O[C@H]2[C@H](C)[C@@H](O[C@@H]3O[C@H](C)C[C@H](N(C)C)[C@H]3OC(C)=O)[C@@H](C)C[C@]3(CO3)C(=O)[C@H](C)[C@@H](OC(C)=O)[C@@H](C)[C@@H](C)OC(=O)[C@@H]2C)O[C@@H](C)[C@@H]1OC(C)=O | inactive | inactive | inactive | inactive | inactive | inactive | inactive | inactive | inactive | – | inactive | – | inactive | inactive | inactive | inactive | inactive | inactive | –
CC(=O)[C@]1(O)Cc2c(O)c3c(c(O)c2[C@@H](O[C@H]2C[C@H](N)[C@H](O)[C@H](C)O2)C1)C(=O)c1c(O)cccc1C3=O | inactive | inactive | inactive | inactive | inactive | inactive | – | inactive | 18.8 nM (active) and 21.1 nM (active) | – | – | – | 3.01 µM (active) | 11.9 µM (active) | – | – | – | – | 10.7 µM [inconclusive] (active) and 23.9 µM [inconclusive] (active)

Source: PubChem BioAssay (Tox21)
